Rows were chosen to be rich in hits. Some 2.9% of all compounds tested hit in one or more screens of this group.
ADAM10 inh: inhibits human ADAM10. O14672. recombinant ADAM10, EDANS/DABCYL FRET peptide cleavage, 3 h. inhibition, % at 7 µM. 370,000 tested, 0.62% active. AID 720582;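 active = inhibition above a per-campaign cutoff equal to the mean of compounds falling between control-based bounds plus 3 SD, cut at about 20% in these data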
proKLK7 act: activators of human kallikrein-7 zymogen; purified proKLK7, EDANS-DABCYL substrate fluorescence; 100% is mature enzyme control, 0% vehicle; activation, % at 7 µM; 370,000 tested, 0.9% active; AID 652039;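 active = activation above the mean of all tested compounds plus 3 SD, computed per campaign excluding outliers beyond control limits, cut at about 13% in these data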
ADAM17 inh: inhibits human ADAM17. recombinant ADAM17, EDANS/DABCYL FRET peptide cleavage. P78536. inhibition, % at 6.95 µM. 370,000 tested, 0.83% active;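 active = inhibition above the mean of compounds lying between control limits plus 3 SD, set per campaign, cut at about 8.5% in these data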
PLC-beta3 inh: PLC-beta3 (human) inhibition, primary screen. Purified PLC-beta3, fluorogenic substrate, fluorescence. inhibition, % at 12.2 µM. 370,000 tested, 0.18% active. AID 720704. Q01970; in the data active = inhibition above about 11%
PLCg1 inh: PLC-gamma1 (human) inhibition, primary screen | P19174 | purified PLC-gamma1, fluorogenic substrate, fluorescence | inhibition, % at 12.2 µM | 370,000 tested, 0.84% active | AID 720700; in the data active = inhibition above about 9.5%
ADAM10 ctr: counter-screen for ADAM17 exosite inhibitors: inhibitors of human ADAM10 | shares compounds with ADAM17 inh | 2,900 tested, 47% active | AID 743256 | inhibition, % at 6.95 µM | recombinant ADAM10, EDANS/DABCYL FRET peptide cleavage, 3 h;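 active = mean inhibition over the triplicate runs exceeds the activity threshold set in the earlier primary screen, cut at about 20% in these data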
ADAM17 confirm: confirmation of inhibitors of human ADAM17; AID 743257; recombinant ADAM17, EDANS/DABCYL QFRET peptide cleavage; shares compounds with ADAM17 inh; inhibition, % at 6.95 µM; 2,900 tested, 65% active;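 active = mean inhibition across replicates above the hit cutoff set in the primary screen, cut at about 8.5% in these data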
Of the large screens only hits and unclear results are named; the others gave an inactive call (follow-up assays come after a bar, where shown).

COc1cccc(CSc2nnc(-c3ccncc3)n2N)c1	none
Cc1cc(NC(=O)/C(C#N)=C/c2ccco2)n(-c2ccccc2)n1	ADAM17 inh 9.0 | ADAM10 ctr 20.3 | ADAM17 confirm 11.2
O=S(=O)(Nc1cccc(-c2cn3cccnc3n2)c1)c1ccc(-c2ccccc2)cc1	none
COc1ccc(CCNC(=S)Nc2ccc(S(=O)(=O)Nc3ncccn3)cc2)cc1OC	none
Cc1ccc(-c2cc(C(=O)NN=Cc3cccc(OCc4ccccc4)c3)[nH]n2)cc1C	ADAM17 inh 11 | ADAM10 ctr inactive | ADAM17 confirm 12
CCc1c(C)c(C#N)c2nc3ccccc3n2c1NCCCN(C)C	none
CC(C)CCNC(=O)CSc1nc2c(c(=O)[nH]1)CCC2	none (no result: proKLK7 act)
CCOc1cc(/C=C2\SC(=S)N(Nc3ccccc3)C2=O)ccc1O	ADAM17 inh 9.5 | ADAM10 ctr 31.1 | ADAM17 confirm 14.3
CC(Oc1ccc(Cl)cc1)c1ccnn1S(=O)(=O)c1ccccc1 (stereo not drawn)	ADAM17 inh 8.9 | ADAM10 ctr inactive | ADAM17 confirm 15
COC(=O)C1=CN(Cc2ccc(F)cc2)C=C(C(=O)OC)C1c1ccc(O)c(OC)c1	none
CCOC(=O)C1(CCOc2ccccc2)CCN(Cc2cc(OC)c(O)c(OC)c2)CC1	none
CCn1cc(C(=O)OCc2ccccc2)c(=O)c2ccc(C)nc21	none
Cc1ccc(C(=O)NC(NC(=O)c2ccc(C)cc2)C(Cl)Cl)cc1	none
O=C(COc1cccc(Oc2ccccc2)c1)Nc1ccc(SC(F)F)cc1	ADAM17 inh 10.2 | ADAM10 ctr 31.7 | ADAM17 confirm 18.0
CN(C)C(=O)c1cc(Cl)ccc1Sc1cc(Cl)ccc1Cl	none
O=C(COC(=O)c1ccccc1Cc1ccccc1)Nc1ccc(SC(F)F)cc1	ADAM17 inh 9.6 | ADAM10 ctr 20.3 | ADAM17 confirm 13.6
Cc1ccc(C(C)C)cc1-n1nnc(-c2cccc(Cc3ccc4ccccc4c3)c2)c1C(C)O (stereo not drawn)	ADAM17 inh 17.5 | ADAM10 ctr 31.1 | ADAM17 confirm 17.9
CCCCCCCCN1C(=O)[C@@H](CC(=O)NCc2cccs2)C[C@@]2(C(=O)OC)C1=C[C@H](C(C)C)O[C@@H]2C1CC1	none
CCCCn1nnnc1C(c1ccccc1)N1CCN(c2ncc(C(F)(F)F)cc2Cl)CC1 (stereo not drawn)	none
CC(C)c1ccc(/C=N/n2c(-c3ccccc3)n[nH]c2=S)cc1	ADAM17 inh 10 | ADAM10 ctr inactive | ADAM17 confirm inactive
Cc1ccc(C)c(OCCC(=O)OCC(=O)Nc2cccc(S(=O)(=O)N3CCCC3)c2)c1	ADAM17 inh 8.8 | ADAM10 ctr 24.6 | ADAM17 confirm 12.6
CC1(Cc2ccccc2Cl)C(=O)Nc2ccc(OC(F)(F)F)cc21 (stereo not drawn)	ADAM17 inh 13 | ADAM10 ctr 21 | ADAM17 confirm 13
CC(C)c1cccc(-c2csc(C(O)c3cccc(Cl)c3)n2)c1 (stereo not drawn)	ADAM17 inh 9.7 | ADAM10 ctr inactive | ADAM17 confirm 13
C=CC[C@H](CC(=O)N[C@H](CO)Cc1ccccc1)C(=O)N[C@H](COC(=O)[C@H](CC=C)CC(=O)OC(C)(C)C)Cc1c[nH]c2ccccc12	ADAM17 inh 11.4 | ADAM10 ctr 26.2 | ADAM17 confirm 12.8
COc1cccc(C2(O)CCN(C(=O)C3CC3)CC2)c1	none
CCc1cc2c(nc1CC)CCCN2S(=O)(=O)c1ccccc1	none
Fc1ccc(NC2CCC23CCC(c2ccccc2)CC3)cc1C(F)(F)F (stereo not drawn)	none (no result: proKLK7 act)
O=C(NC1CCCC1)c1ccc(COc2ccccc2)o1	none
CC(C)C[C@H](NC(=O)c1[nH]cnc1C(=O)Nc1ccccc1)C(=O)OC(C)(C)C	ADAM10 inh 27, ADAM17 inh 14 | ADAM10 ctr 40 | ADAM17 confirm 20
CCC(=O)N1CCN(c2nc(CC)nc3sc4c(c23)CCCC4)CC1	none
C[C@@H]1C=CCCO[C@]12C(=O)Nc1ccccc12	none
CCOC(=O)/C=C1\CN(Cc2ccc(OC)cc2)S(=O)(=O)c2ccccc21	ADAM17 inh 9.7 | ADAM10 ctr inactive | ADAM17 confirm 14.6
COc1cc(CN2C[C@@H](CO)O[C@@H](n3cnc4c(N5CCN(c6ccccc6)CC5)ncnc43)C2)cc(OC)c1OC	ADAM17 inh 9.1 | ADAM10 ctr inactive | ADAM17 confirm inactive
Nc1[nH]c(C(=O)c2ccc(Br)cc2)c(-c2ccccn2)c1C(=O)NCCc1c[nH]c2ccccc12	ADAM17 inh 8.8 | ADAM10 ctr inactive | ADAM17 confirm 11.5
N=c1c2c(ncn1Cc1ccco1)Oc1c(ccc3ccccc13)C2c1ccccc1 (stereo not drawn)	ADAM17 inh 9.3 | ADAM10 ctr inactive | ADAM17 confirm inactive
Cc1cc(-c2csc(NC(=O)c3cc4ccccc4o3)n2)c(C)n1C	ADAM17 inh 11 | ADAM10 ctr inactive | ADAM17 confirm inactive
COc1ccc(NC(=O)COc2ccccc2Cc2ccccc2)cc1S(N)(=O)=O	ADAM17 inh 10.5 | ADAM10 ctr inactive | ADAM17 confirm inactive
COc1cccc(OC)c1C(=O)Nc1cccc(-c2nc3ccccc3[nH]2)c1	ADAM17 inh 8.7 | ADAM10 ctr inactive | ADAM17 confirm inactive
CC(=O)O[C@@H](Cc1ccc(O)cc1)C(=O)CC(C)C	ADAM17 inh 9.2 | ADAM10 ctr inactive | ADAM17 confirm inactive
Cc1ccc(S(=O)(=O)Nc2ccccc2CNc2ccccn2)cc1	ADAM17 inh 8.8 | ADAM10 ctr inactive | ADAM17 confirm 10.4
COc1cc(/C=N\NC(=O)c2cccc(Cl)c2)ccc1Oc1ccc([N+](=O)[O-])cn1	none
CCOC(=O)Cc1nc(N2CCN(CCN)CC2)c2c(C)c(C(=O)OCC)sc2n1	none
CC(C)C[C@@H](CN1CCC[C@H]1CN1C(=O)C(=O)NC[C@@H]1Cc1ccccc1)N1C[C@H](Cc2ccc(O)cc2)N(CC2CCCCC2)C(=O)C1=O	ADAM17 inh 10.1 | ADAM10 ctr 20.0 | ADAM17 confirm 11.2
COC(=O)[C@]12CCCCC=C1N(Cc1cccc3ccccc13)C(=O)[C@H](CC(=O)NCc1cccc3ccccc13)C2	ADAM17 inh 11.9 | ADAM10 ctr 23.0 | ADAM17 confirm 12.1

Screens: PubChem, The Scripps Research Institute Molecular Screening Center
